Inconclusive results are not listed. A number with no mark means an inactive call. Calls of active or inactive are those of the source. Calls come from the whole dose curve; as a rule, active = well fitted curve in the direction sought with a large enough effect; inconclusive = small, poorly fitted or top-dose-only effect, or another doubt; inactive = no such curve, though single readings can be large; an effect the other way counts as inactive or inconclusive.

Test [1] in a line: qHTS of pediatric cancer cell lines to identify multiple opportunities for drug repurposing: Primary screen for control Hh wild type fibroblast cells (AID 1347106).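 Note: series mostly up to about 46 µM; % is set by controls: 0 for no effect and ±100 for the full control effect; a drop in luminescence marks cytotoxicity and a rise apparent proliferation; nearly all actives have a fitted effect of over 55% in size.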 Summed up:
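Viability after 48 h compound treatment at 37C, 500-1,000 cells/well, read as ATP luminescence with CellTiter-Glo. Primary screens used 11-point (MIPE, 0.78 nM-46 µM) or 8-point (NPC, 0.59 nM-46 µM) final concentrations; follow-up screens used 11-point dilutions.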
For orientation: In qHTS, concentration-response curves come from the screen itself.

A short description of test [2]: qHTS of pediatric cancer cell lines to identify multiple opportunities for drug repurposing: Primary screen for Rh30 cells (AID 1347107). Note: series mostly up to about 46 µM; % is set by controls: 0 for no effect and ±100 for the full control effect; nearly all actives have a fitted effect of over 75% in size. Summed up:
(§1)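 Cells (500-1,000/well) in growth media were settled 5 h at 37 degrees C, then given compounds for 48 h. Viability was read as CellTiter-Glo luminescence. Primary runs used MIPE at 11 points (0.78 nM-46 µM) and NPC at 8 points (0.59 nM-46 µM); follow-ups used 11 points.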

Test [3] in a line: qHTS of pediatric cancer cell lines to identify multiple opportunities for drug repurposing: Primary screen for Rh41 cells (AID 1347108).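 Note: series mostly up to about 46 µM; luminescence drop marks cytotoxic hits; nearly all actives have a fitted effect of over 70% in size.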 The procedure, abridged: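 Cells seeded at 500-1,000 cells/well in growth media, rested 5 hours at 37 degrees C, 5% CO2, then dosed; MIPE compounds at 11-point (from 0.78 nM) and NPC at 8-point (from 0.59 nM) final concentrations. Viability by CellTiter-Glo luminescence after 48 hours.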

Test [4] in a line: qHTS of pediatric cancer cell lines to identify multiple opportunities for drug repurposing: Confirmatory screen for A673 cells (AID 1347110).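 Note: cells exposed to compound for 48 h before the viability read; plate controls were DMSO neutral control for no effect and bortezomib positive control for full effect; nearly all actives have a fitted effect of over 65% in size.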 The procedure, abridged: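 Cells plated at 500-1,000/well were treated five hours later with multi-point dilutions up to 46 µM final. After two days, CellTiter-Glo was added and luminescence read.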
Test [5] is described as follows: qHTS of pediatric cancer cell lines to identify multiple opportunities for drug repurposing: Confirmatory screen for DAOY cells (AID 1347114). For activity change, negative = cytotoxic: % is set by controls: 0 for no effect and ±100 for the full control effect. Note: nearly all actives have a fitted effect of over 65% in size. Note: potency is the fitted concentration of half-maximal effect. The procedure, abridged:
(§2)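 Viability measured as metabolically active cells via CellTiter-Glo luminescence following 48 hours of compound exposure, 11-point dilutions in confirmatory testing. 500-1,000 cells/well plated 5 hours before dosing; controls were DMSO and 2.3 µM bortezomib.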

Test [6] in a line: qHTS of pediatric cancer cell lines to identify multiple opportunities for drug repurposing: Confirmatory screen for NB-EBc1 cells (AID 1347115). For activity change, negative = cytotoxic: % is set by controls: 0 for no effect and ±100 for the full control effect.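 Note: cells exposed to compound for 48 h before the viability read; nearly all actives have a fitted effect of over 45% in size.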 Note: potency is the fitted concentration of half-maximal effect. Summed up:
as §1

Test [7] is described as follows: qHTS of pediatric cancer cell lines to identify multiple opportunities for drug repurposing: Confirmatory screen for RD cells (AID 1347124). For activity change, negative = cytotoxic: % is set by controls: 0 for no effect and ±100 for the full control effect.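 Note: cells exposed to compound for 48 h before viability readout; nearly all actives have a fitted effect of over 65% in size.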 Note: potency is the fitted concentration of half-maximal effect. The procedure, abridged: as §1
A short description of test [8]: qHTS of pediatric cancer cell lines to identify multiple opportunities for drug repurposing: Confirmatory screen for NB1643 cells (AID 1347109).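 Note: plate controls were DMSO for no effect and bortezomib for full effect; nearly all actives have a fitted effect of over 45% in size.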 Summed up:
as §1

Test [9] in a line: qHTS of pediatric cancer cell lines to identify multiple opportunities for drug repurposing: Confirmatory screen for SK-N-MC cells (AID 1347111).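 For activity change, negative = cytotoxic: plate controls were DMSO for no effect and bortezomib for full effect.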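 Note: cells exposed to compound for 48 h before the readout; nearly all actives have a fitted effect of over 70% in size.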 Note: potency is the fitted concentration of half-maximal effect. Summed up: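 Metabolically active cells were quantified by ATP-dependent luminescence (CellTiter-Glo, 15 min at room temperature) following 48 h treatment. Cells had been plated at 500-1,000 per well and settled for 5 h beforehand.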

Test [10] is described as follows: qHTS of pediatric cancer cell lines to identify multiple opportunities for drug repurposing: Confirmatory screen for BT-12 cells (AID 1347112). Note: % is set by controls: 0 for no effect and ±100 for the full control effect; nearly all actives have a fitted effect of over 55% in size. Summed up:
as §1

Test [11] in a line: qHTS of pediatric cancer cell lines to identify multiple opportunities for drug repurposing: Confirmatory screen for LAN-5 cells (AID 1347113). Note: nearly all actives have a fitted effect of over 65% in size. The procedure, abridged: as §1
Test [12] is described as follows: qHTS of pediatric cancer cell lines to identify multiple opportunities for drug repurposing: Confirmatory screen for SJ-GBM2 cells (AID 1347116).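 For activity change, negative = cytotoxic: plate controls were DMSO for no effect and bortezomib for full effect.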 Note: nearly all actives have a fitted effect of over 60% in size. Note: potency is the fitted concentration of half-maximal effect. The procedure, abridged: as §2
Test [13] can be described thus: qHTS of pediatric cancer cell lines to identify multiple opportunities for drug repurposing: Confirmatory screen for BT-37 cells (AID 1347117).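 Note: plate controls were DMSO for no effect and bortezomib for full effect; nearly all actives have a fitted effect of over 55% in size.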 Summed up:
as §1

Test [14] in a line: qHTS of pediatric cancer cell lines to identify multiple opportunities for drug repurposing: Confirmatory screen for TC32 cells (AID 1347118). Note: potency is the fitted concentration of half-maximal effect. Summed up: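 Luminescent ATP read-out (CellTiter-Glo) of metabolically active TC32 cells after 48 h exposure. Concentration-response curves came from 11-point (MIPE, 0.78 nM–46 µM) or 8-point (NPC, 0.59 nM–46 µM) primary titrations; follow-up used 11 points.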

Test [15] can be described thus: qHTS of pediatric cancer cell lines to identify multiple opportunities for drug repurposing: Confirmatory screen for control Hh wild type fibroblast cells (AID 1347121).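 Note: plate controls were DMSO for no effect and bortezomib for full effect; nearly all actives have a fitted effect of over 70% in size.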 The procedure, abridged:
as §1

The nature of test [16]: qHTS of pediatric cancer cell lines to identify multiple opportunities for drug repurposing: Confirmatory screen for U-2 OS cells (AID 1347122). Note: nearly all actives have a fitted effect of over 65% in size. Note: potency is the fitted concentration of half-maximal effect. Summed up:
as §1

A short description of test [17]: qHTS of pediatric cancer cell lines to identify multiple opportunities for drug repurposing: Confirmatory screen for Rh41 cells (AID 1347123).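 For activity change, negative = cytotoxic: plate controls were DMSO for no effect and bortezomib for full effect.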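 Note: 48 h compound exposure; nearly all actives have a fitted effect of over 60% in size.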 Note: potency is the fitted concentration of half-maximal effect. Summed up: as §1
Test [18] in a line: qHTS of pediatric cancer cell lines to identify multiple opportunities for drug repurposing: Confirmatory screen for Rh18 cells (AID 1347125). Note: % is set by controls: 0 for no effect and ±100 for the full control effect; nearly all actives have a fitted effect of over 55% in size. Summed up: as §1
The nature of test [19]: qHTS of pediatric cancer cell lines to identify multiple opportunities for drug repurposing: Confirmatory screen for Rh30 cells (AID 1347126). For activity change, negative = cytotoxic: % is set by controls: 0 for no effect and ±100 for the full control effect. Note: nearly all actives have a fitted effect of over 55% in size. Note: potency is the fitted concentration of half-maximal effect. Summed up: as §1
Test [20] can be described thus: qHTS of pediatric cancer cell lines to identify multiple opportunities for drug repurposing: Confirmatory screen for Saos-2 cells (AID 1347127).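 Note: plate controls were DMSO for no effect and bortezomib for full effect; nearly all actives have a fitted effect of over 60% in size.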 The procedure, abridged:
as §1

As for `O=C(NCCc1c[nH]c2ccccc12)c1cccnc1`, the Potency result in [1], in [2] and in test [3] was “inactive” each time.

Regarding `CC(C)=CCOc1ccc(/C=C/C(=O)c2ccc(OCC=C(C)C)cc2OCC(=O)O)cc1`, the Potency result in test [1] and in test [3] was “inactive” each time.

Turning to `Cc1c[nH]c2ccccc12`, the Potency entry in test [1] and in test [3] was “inactive” in each case.

Take `CN(C)C(=O)Nc1ccc(Cl)c(Cl)c1`: the Potency entry in test [1], in test [2], in [3], in test [4], in test [5] and in test [7] was “inactive” each time. For the same molecule, the Potency in test [6] is 23.3 µM (active).

Consider `CN(C)CCOC(=O)C(c1ccccc1)C1(O)CCCC1` (stereo unspecified), for which the Potency entry in test [1], in test [2] and in test [3] was “inactive” throughout.

Take `CC(C)Cc1ccc(CC(=O)O)cc1`: the Potency result in test [1] and in test [3] was “inactive” throughout.

Turning to `O=[N+]([O-])c1ccc(/C=N\O)o1`, the Potency entry in [1], in test [2], in test [3], in test [8], in [4] and in test [10] was “inactive” in each case. In addition, the Potency entry in [11], in test [13], in test [15] and in test [18] was “inactive” each time. Moreover, the Potency in test [9] was 5.85 µM (active); in test [12] it was 928 nM (active); in test [14], 3.29 µM (active); in [16], 4.14 µM (active); in [17] it was 5.85 µM (active); in [7] it was 414 nM (active). Moreover, in test [19], the Potency was 1.17 µM (active).

With `CCCCC(CC)COC(=O)c1ccc(N(C)C)cc1` (stereo unspecified), the Potency entry in [1], in [2] and in test [3] was “inactive” in each case.

For `CCCCCCCC/C=C\CCCCCCCCN`, the Potency result in [1], in [2] and in test [3] was “inactive” each time.

For the molecule `COc1ccccc1N1CCN(CCCCNC(=O)c2ccc(-c3ccc(C(C)=O)cc3)cc2)CC1`, the Potency result in test [1], in test [2] and in test [3] was “inactive” throughout.

With `CCCCCCCCCCC[C@@H](C[C@@H]1OC(=O)[C@H]1CCCCCC)OC(=O)[C@H](CC(C)C)NC=O`, the Potency entry in test [1], in [2], in test [3], in test [8], in [4] and in [10] was “inactive” throughout. In addition, the Potency entry in test [11], in test [5], in [6], in test [12], in test [13] and in test [15] was “inactive” in each case. The Potency result in test [16], in test [18], in [19] and in test [20] was “inactive” in each case. Besides, the Potency in [17] was 4.65 µM (active).

Regarding `O=C(O)P(=O)(O)O`, the Potency result in [1], in test [2] and in [3] was “inactive” throughout.

With `O=C(NC1CCN(CCc2c[nH]c3ccccc23)CC1)c1ccccc1`, the Potency entry in test [1] and in test [3] was “inactive” throughout.

On to `CN(CCCN1c2ccccc2CCc2ccccc21)CC(=O)c1ccc(Cl)cc1`, for which the Potency result in test [1] and in test [3] was “inactive” throughout.

Take `N=C(N)N1CCc2ccccc2C1`: the activity change, negative = cytotoxic was -9.54% [at 4.84 µM] in test [1], 7.74% [at 4.84 µM] in [2] and 1.21% [at 4.84 µM] in test [3].

Turning to `CCCCCCCCCCCCCCC[C@H](O)[C@@H](N)CO`, the Potency entry in [1], in test [2] and in [3] was “inactive” each time.

In the case of `CC(=O)NCCCCCC(=O)O`, the Potency entry in [1] and in test [3] was “inactive” throughout.

As for `CCN[C@@H]1C[C@H](N)[C@@H](OC2OC(CN)=CCC2N)[C@H](O)[C@H]1O[C@H]1OC[C@](C)(O)[C@H](NC)[C@H]1O` (stereo partly specified), the activity change, negative = cytotoxic in test [1] was 8.24% [at 0.597 µM]; in test [2], 14.5% [at 0.597 µM]; in test [3] it was 8.19% [at 0.597 µM]; in test [8], 11.9% [at 0.556 µM]; in test [9] it was -2.44% [at 0.556 µM]; in test [10] it was -6.5% [at 0.556 µM]. Besides, the activity change, negative = cytotoxic in [5] was 15.9% [at 0.556 µM]; in [6], -1.08% [at 0.556 µM]; in [12], 5.75% [at 0.556 µM]; in test [13] it was 4.53% [at 0.556 µM]; in test [17], 13.6% [at 0.556 µM]; in [7] it was 11.8% [at 0.556 µM]. In addition, the activity change, negative = cytotoxic was 4.31% [at 0.556 µM] in test [18], 25.4% [at 0.556 µM] in test [19] and 11.1% [at 0.556 µM] in test [20]. The Potency result in test [14] was “inactive”. Moreover, the activity, negative = cytotoxic in [15] is 8.41% [at 0.556 µM]. Moreover, the outcome in test [16] is “inactive [at 0.556 µM]”.

In the case of `OC(C#CCN1CCCC1)(c1ccccc1)c1ccccc1`, the Potency result in [1], in test [2] and in test [3] was “inactive” each time.

Regarding `C[C@H]1[C@H]2CC[C@H]3[C@@H]4CC=C5C[C@@H](N(C)C)CC[C@]5(C)[C@H]4CC[C@]23CN1C`, the Potency result in [1], in [2] and in test [3] was “inactive” each time.

Take `NC(=S)N/N=C/c1cccnc1`: the Potency result in test [1], in test [2] and in [3] was “inactive” throughout.

With `CCCCCCCCCCCCOCCOCCOCCOCCOCCOCCOCCOCCOCCO`, the Potency entry in test [1], in test [2], in [8], in [12], in test [13] and in [7] was “inactive” each time. In addition, the Potency entry in test [18], in test [19] and in [20] was “inactive” throughout. Besides, the Potency in test [5] and in [16] was 14.7 µM (active) each time.

Turning to `O=C(CCCN1CC=C(n2c(=O)[nH]c3ccccc32)CC1)c1ccc(F)cc1`, the Potency entry in [8], in test [4], in test [11], in test [6], in test [12] and in [13] was “inactive” throughout. In addition, the Potency entry in test [15], in [7], in test [18], in [19] and in test [20] was “inactive” throughout. Further, the Potency in test [17] is 18.5 µM (active).

For `CC(CNC1CCCCC1)OC(=O)c1ccccc1` (stereo unspecified), the Potency result in [1] and in [3] was “inactive” throughout.

`O=[N+]([O-])c1cccc(S(=O)(=O)NCCNS(=O)(=O)c2cccc([N+](=O)[O-])c2)c1`: the Potency result in test [1] and in test [3] was “inactive” in each case.

These data come from PubChem BioAssay (NCATS).
